Laboratory results: publication PMC5540273 (PLoS ONE, 2017)

Tests used:
Details in all cases: concentration: 1 μM, replicates: in singlicate; n = 1
MRCKA = test system: MRCKA
MRCKB = test system: T1, MRCKB
T1 construct: gene CDC42BPB

MST1R = test system: MST1R
MST1 = test system: T2, MST1
T2 construct: gene STK4

MST2 = test system: T3, MST2
T3 construct: gene STK3

MST3 = test system: T4, MST3
T4 construct: gene STK24

MST4 = test system: MST4
MTOR = test system: MTOR
MUSK = test system: MUSK
MYLK2 = test system: MYLK2
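Also: KINOMEscan kinase panel screen.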

## CC(C)N1CCC(n2cnc(-c3ccc(F)cc3)c2-c2ccnc(N)n2)CC1 [SB-223132]
MRCKA
  %Inh: 18%
MRCKB
  %Inh: 0%
MST1R
  %Inh: 0%
MST1
  %Inh: 0%
MST2
  %Inh: 0%
MST3
  %Inh: 29%
MST4
  %Inh: 0%
MTOR
  %Inh: 27%
MUSK
  %Inh: 0%
MYLK2
  %Inh: 6%

## Fc1cccc(COc2ccc(Nc3ncnc4sc(-c5ccc[nH]5)cc34)cc2Cl)c1 [GW707818]
MRCKA
  %Inh: 23%
MRCKB
  %Inh: 6%
MST1R
  %Inh: 33%
MST1
  %Inh: 0%
MST2
  %Inh: 18%
MST3
  %Inh: 8%
MST4
  %Inh: 0%
MTOR
  %Inh: 13%
MUSK
  %Inh: 0%
MYLK2
  %Inh: 14%

## Cc1ccc(O)cc1Nc1cc(C(F)(F)F)nc2ccc(-c3ccncc3)cc12 [GW630823]
MRCKA
  %Inh: 0%
MRCKB
  %Inh: 0%
MST1R
  %Inh: 19%
MST1
  %Inh: 0%
MST2
  %Inh: 44%
MST3
  %Inh: 18%
MST4
  %Inh: 0%
MTOR
  %Inh: 0%
MUSK
  %Inh: 0%
MYLK2
  %Inh: 4%

## CN1c2ccc(-c3ccc(C(=O)NCCO)cc3)cc2-c2[nH]ncc2S1(=O)=O
MRCKA
  %Inh: 0%
MRCKB
  %Inh: 5%
MST1R
  %Inh: 0%
MST1
  %Inh: 5%
MST2
  %Inh: 35%
MST3
  %Inh: 10%
MST4
  %Inh: 0%
MTOR
  %Inh: 23%
MUSK
  %Inh: 0%
MYLK2
  %Inh: 0%

## C[C@@H]1CCN(C(=O)CO)C[C@@H]1N(C)c1ncnc2[nH]ccc12
MRCKA
  %Inh: 0%
MRCKB
  %Inh: 100%
MST1R
  %Inh: 21%
MST1
  %Inh: 12%
MST2
  %Inh: 0%
MST3
  %Inh: 11%
MST4
  %Inh: 0%
MTOR
  %Inh: 55%
MUSK
  %Inh: 0%
MYLK2
  %Inh: 2%
